Assay results taken from the supplement of paper PMC11732987, “Enantioselective OTUD7B fragment discovery through chemoproteomics screening and high-throughput optimisation” (Communications Chemistry, 2025).

How the values were obtained:
Assay in all cases: log2 ratio of Biotin-Ahx-Ub-VS probe labelling (fragment/DMSO); higher = less target engagement (more negative = stronger competition), active = hit call of the paper (q ≤ 0.05, log2 ratio ≤ -1)
Conditions in all cases: compound concentration: 200 uM; treatment time: 3 h
USP19 = molecular target: T1, USP19 (UniProt O94966)
T1 sequence (whole entry): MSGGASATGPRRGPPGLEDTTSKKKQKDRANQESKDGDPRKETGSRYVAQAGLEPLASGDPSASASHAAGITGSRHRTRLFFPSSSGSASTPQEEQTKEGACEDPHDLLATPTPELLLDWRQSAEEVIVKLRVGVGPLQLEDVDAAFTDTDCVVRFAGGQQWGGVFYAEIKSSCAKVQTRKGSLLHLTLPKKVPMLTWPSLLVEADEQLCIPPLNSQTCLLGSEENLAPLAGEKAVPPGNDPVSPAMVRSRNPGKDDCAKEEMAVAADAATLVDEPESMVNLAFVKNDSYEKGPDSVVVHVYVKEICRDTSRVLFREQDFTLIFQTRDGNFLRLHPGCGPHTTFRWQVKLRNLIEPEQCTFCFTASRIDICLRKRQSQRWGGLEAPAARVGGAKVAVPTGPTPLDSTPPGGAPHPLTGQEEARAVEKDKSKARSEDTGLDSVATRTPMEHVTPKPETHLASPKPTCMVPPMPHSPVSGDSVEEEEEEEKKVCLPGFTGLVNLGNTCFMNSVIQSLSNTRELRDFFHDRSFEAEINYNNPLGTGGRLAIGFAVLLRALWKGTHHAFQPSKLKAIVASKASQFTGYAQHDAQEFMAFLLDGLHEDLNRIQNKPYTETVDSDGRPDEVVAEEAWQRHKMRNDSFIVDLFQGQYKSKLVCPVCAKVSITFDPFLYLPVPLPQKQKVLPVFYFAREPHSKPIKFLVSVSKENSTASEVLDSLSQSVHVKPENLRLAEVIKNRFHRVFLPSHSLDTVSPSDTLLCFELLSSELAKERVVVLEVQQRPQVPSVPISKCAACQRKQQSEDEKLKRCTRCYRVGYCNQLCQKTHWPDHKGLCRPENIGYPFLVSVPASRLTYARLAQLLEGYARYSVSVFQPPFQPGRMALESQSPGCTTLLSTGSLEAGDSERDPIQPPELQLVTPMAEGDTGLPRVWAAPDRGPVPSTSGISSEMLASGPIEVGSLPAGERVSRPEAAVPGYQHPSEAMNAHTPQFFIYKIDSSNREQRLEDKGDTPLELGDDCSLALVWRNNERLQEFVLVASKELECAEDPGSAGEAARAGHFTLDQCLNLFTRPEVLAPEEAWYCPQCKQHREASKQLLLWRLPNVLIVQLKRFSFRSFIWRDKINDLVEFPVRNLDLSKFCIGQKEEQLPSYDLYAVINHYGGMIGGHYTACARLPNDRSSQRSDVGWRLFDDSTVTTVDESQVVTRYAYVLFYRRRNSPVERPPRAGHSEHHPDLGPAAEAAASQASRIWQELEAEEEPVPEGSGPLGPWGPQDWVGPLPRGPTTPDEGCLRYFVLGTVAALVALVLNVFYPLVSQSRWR
Summary of the method: (§1)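 Values give the average log2 ratio of fragment to vehicle, assessed by unpaired t-test on global-median-normalised Spectronaut label-free quantities. Proteins needed ≥2 unique peptides. HEK293T lysate (495 µg per sample) was treated in triplicate with fragment at 200 µM or vehicle for 3 h and then with Biotin-Ahx-Ub-VS at 0.5 µM final for 1 h. Labelled DUBs were NeutrAvidin-enriched, digested and run by diaPASEF LC-MS/MS.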

USP22 = molecular target: T2, USP22 (UniProt Q9UPT9)
T2 sequence (whole entry): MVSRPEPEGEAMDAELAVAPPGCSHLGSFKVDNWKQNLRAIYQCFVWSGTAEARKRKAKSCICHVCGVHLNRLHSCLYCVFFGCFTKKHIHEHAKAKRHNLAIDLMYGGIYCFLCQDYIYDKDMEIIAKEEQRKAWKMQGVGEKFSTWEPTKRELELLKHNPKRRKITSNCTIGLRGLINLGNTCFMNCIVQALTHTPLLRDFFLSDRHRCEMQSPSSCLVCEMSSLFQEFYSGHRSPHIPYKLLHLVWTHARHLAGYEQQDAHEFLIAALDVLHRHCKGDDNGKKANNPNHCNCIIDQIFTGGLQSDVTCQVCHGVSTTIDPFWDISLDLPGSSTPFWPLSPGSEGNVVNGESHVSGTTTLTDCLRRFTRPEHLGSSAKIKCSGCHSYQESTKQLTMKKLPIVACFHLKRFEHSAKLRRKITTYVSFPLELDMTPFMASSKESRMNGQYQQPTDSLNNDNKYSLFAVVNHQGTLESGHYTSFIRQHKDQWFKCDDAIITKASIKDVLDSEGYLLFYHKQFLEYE
Summary of the method: as §1

USP24 = USP24 (UniProt Q9UPU5)
Summary of the method: as §1

USP25 = molecular target: T3, USP25 (UniProt Q9UHP3)
T3 sequence (whole entry): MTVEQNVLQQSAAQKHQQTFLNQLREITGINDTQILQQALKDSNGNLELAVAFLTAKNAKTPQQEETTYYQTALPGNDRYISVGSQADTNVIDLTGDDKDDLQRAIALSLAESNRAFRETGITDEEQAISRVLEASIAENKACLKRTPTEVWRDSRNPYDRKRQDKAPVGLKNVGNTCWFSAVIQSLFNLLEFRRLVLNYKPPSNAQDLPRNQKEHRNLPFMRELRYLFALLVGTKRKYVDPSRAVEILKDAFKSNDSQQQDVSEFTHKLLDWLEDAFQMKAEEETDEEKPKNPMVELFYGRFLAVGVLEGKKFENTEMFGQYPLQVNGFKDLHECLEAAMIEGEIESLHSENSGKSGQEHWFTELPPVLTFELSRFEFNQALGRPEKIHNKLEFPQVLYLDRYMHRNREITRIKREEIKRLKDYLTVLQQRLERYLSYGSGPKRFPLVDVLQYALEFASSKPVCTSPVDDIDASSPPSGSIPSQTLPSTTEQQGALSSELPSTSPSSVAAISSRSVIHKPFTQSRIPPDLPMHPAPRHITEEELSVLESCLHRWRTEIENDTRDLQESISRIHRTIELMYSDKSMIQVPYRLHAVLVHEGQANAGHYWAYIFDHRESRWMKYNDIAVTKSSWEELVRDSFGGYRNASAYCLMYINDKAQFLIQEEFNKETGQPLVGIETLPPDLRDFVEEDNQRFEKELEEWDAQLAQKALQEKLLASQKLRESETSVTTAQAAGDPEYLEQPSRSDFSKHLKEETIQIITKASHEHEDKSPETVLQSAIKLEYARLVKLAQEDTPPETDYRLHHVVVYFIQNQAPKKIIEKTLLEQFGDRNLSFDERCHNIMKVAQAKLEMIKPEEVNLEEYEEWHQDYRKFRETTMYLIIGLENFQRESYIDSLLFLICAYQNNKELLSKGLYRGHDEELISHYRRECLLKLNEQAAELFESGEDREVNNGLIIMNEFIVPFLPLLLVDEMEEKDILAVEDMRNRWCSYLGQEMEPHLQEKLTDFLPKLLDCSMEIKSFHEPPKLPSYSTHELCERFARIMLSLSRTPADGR
Summary of the method: as §1

USP28 = molecular target: T4, USP28 (UniProt Q96RU2)
T4 sequence (whole entry): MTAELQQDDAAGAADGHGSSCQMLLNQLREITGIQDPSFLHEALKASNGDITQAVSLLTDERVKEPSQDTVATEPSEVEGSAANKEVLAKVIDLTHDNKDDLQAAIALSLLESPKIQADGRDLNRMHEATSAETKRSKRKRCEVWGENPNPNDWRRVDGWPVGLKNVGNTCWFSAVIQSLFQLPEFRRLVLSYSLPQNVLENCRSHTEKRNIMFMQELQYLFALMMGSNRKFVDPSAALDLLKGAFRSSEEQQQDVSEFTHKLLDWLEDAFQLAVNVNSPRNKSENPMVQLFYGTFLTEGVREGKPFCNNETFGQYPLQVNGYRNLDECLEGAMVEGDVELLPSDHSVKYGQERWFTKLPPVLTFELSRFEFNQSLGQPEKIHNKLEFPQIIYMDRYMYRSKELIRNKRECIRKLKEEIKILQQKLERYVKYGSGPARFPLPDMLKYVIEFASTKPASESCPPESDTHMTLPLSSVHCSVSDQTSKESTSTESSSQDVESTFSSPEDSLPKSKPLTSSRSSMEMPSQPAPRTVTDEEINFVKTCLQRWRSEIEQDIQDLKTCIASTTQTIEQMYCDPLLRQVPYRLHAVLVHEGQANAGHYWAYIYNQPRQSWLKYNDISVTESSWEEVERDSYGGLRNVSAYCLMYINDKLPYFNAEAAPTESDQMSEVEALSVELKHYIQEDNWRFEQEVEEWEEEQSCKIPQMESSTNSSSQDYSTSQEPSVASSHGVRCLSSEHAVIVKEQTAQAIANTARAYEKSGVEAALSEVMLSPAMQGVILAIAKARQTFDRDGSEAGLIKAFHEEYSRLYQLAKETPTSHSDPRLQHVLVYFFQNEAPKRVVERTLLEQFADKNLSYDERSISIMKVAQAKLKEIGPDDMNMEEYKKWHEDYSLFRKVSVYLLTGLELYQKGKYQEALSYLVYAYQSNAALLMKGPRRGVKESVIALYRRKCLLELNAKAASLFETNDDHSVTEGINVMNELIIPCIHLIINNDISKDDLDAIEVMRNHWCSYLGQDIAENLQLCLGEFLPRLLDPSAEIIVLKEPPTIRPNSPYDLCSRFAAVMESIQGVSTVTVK
Summary of the method: as §1

Measured: log2 ratio of Biotin-Ahx-Ub-VS probe labelling

Chain of USP24 (Q9UPU5 whole entry): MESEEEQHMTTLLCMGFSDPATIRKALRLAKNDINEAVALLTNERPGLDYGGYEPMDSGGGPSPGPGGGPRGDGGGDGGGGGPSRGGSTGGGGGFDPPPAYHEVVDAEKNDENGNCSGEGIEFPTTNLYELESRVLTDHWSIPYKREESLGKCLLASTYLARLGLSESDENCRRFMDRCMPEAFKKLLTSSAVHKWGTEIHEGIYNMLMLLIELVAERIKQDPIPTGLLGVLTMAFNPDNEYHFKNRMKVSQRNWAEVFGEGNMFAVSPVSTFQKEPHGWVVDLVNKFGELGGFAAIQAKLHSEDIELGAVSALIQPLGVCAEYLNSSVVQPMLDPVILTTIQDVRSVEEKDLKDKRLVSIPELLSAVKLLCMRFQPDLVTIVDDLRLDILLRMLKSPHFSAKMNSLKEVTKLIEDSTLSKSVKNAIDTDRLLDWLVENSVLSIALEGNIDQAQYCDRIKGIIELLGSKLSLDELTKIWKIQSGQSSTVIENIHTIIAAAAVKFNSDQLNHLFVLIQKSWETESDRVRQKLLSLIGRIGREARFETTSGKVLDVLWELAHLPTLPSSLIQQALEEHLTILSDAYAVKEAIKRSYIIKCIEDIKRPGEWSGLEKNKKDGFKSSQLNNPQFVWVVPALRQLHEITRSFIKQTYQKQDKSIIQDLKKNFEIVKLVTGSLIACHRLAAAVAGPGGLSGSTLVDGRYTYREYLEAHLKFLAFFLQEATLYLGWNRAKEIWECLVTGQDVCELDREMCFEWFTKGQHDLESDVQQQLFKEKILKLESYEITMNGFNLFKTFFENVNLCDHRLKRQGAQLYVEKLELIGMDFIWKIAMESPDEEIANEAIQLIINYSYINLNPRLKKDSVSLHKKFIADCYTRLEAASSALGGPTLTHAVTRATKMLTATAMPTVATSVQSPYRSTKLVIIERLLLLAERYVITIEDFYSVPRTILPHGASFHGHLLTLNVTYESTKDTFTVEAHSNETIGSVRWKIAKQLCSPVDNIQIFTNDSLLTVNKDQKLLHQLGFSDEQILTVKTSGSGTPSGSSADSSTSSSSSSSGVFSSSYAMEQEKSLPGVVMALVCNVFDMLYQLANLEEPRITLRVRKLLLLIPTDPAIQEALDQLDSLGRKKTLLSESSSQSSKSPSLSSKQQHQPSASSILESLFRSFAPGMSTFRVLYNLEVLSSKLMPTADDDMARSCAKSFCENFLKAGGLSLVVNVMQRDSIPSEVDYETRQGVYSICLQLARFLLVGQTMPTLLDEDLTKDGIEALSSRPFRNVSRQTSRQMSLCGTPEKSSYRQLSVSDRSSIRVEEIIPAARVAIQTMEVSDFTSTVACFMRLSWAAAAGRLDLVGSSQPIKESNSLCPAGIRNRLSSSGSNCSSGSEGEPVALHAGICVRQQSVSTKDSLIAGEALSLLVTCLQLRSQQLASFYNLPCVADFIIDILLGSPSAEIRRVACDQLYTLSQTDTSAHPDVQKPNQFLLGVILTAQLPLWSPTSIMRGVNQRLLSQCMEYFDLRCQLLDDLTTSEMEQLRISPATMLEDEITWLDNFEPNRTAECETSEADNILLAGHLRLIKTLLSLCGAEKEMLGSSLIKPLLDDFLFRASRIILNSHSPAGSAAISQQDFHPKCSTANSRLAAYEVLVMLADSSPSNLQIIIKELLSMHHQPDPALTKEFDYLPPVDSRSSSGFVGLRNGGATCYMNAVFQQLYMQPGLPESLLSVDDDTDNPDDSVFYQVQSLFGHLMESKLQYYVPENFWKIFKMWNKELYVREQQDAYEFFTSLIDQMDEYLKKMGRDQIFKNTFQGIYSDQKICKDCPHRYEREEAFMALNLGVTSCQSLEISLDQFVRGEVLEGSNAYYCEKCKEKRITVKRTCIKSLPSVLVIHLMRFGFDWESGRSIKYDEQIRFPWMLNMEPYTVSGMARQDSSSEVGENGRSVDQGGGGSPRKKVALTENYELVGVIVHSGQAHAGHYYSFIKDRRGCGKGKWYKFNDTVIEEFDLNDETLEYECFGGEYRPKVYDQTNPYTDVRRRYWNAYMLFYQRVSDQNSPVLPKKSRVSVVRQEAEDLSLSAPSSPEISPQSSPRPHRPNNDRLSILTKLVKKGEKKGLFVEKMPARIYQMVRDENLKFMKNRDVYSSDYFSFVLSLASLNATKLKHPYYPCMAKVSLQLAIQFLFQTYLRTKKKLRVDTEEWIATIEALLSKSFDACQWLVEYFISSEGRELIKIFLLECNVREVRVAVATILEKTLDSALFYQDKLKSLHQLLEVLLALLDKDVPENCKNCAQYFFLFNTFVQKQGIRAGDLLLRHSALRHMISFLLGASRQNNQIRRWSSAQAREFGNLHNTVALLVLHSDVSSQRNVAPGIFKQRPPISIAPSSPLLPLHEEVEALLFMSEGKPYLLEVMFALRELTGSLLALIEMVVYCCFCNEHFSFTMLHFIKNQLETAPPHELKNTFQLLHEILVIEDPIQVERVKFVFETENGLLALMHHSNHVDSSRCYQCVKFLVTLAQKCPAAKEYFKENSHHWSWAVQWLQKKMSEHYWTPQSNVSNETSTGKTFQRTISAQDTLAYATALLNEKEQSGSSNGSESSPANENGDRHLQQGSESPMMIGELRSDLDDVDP

NC(=O)C(Cc1ccccc1)NC(=O)CCl (stereo not given)
inactive: USP19 -0.0793 | USP22 -0.0897 | USP24 -0.0605 | USP25 -0.291 | USP28 -0.39
